Test results as given in the supplement of paper PMC6555819.

Columns and labels:
Experiment in all cases: PBM binding z-score (relative to random genomic background probes); higher = stronger binding; sequences stand for … in GC…GCGATTGACAGCGTAGAATGAAGG
[1] = system: FXR:RXRa (NR concentration 270 nM, RXRa partner concentration 90 nM)
Method in brief: (§1)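 Custom Agilent 4×180K protein-binding microarrays carried double-stranded probes. Their 34-nt variable regions held direct-repeat seeds, single-nucleotide variants, half-site ablations and random human genomic background sequences. Arrays were incubated 1 h with ligand-free nuclear receptor dimers in PBS pH 7.4, 2% milk, 0.02% Triton X-100, 1 mM DTT, 0.2 mg/mL BSA and 0.4 mg/ml salmon testes DNA. Antibodies against each partner (one per run) detected binding, and scanned fluorescence was regression-normalized. Binding z-scores use random background probes as reference.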

[2] = system: LXRa:RXRa (NR concentration 270 nM, RXRa partner concentration 90 nM)
Method in brief: as §1

[3] = system: LXRa homodimer (NR concentration 270 nM)
Method in brief: as §1

[4] = system: LXRb:RXRa (NR concentration 270 nM, RXRa partner concentration 90 nM)
Method in brief: as §1

[5] = system: LXRb homodimer (NR concentration 270 nM)
Method in brief: as §1

[6] = system: PPARa:RXRa (NR concentration 270 nM, RXRa partner concentration 90 nM)
Method in brief: as §1

[7] = system: PPARg:RXRa (NR concentration 180 nM, RXRa partner concentration 90 nM)
Method in brief: as §1

[8] = system: PPARg:RXRa 270nM:90nM, anti-RXR (NR concentration 270 nM, RXRa partner concentration 90 nM)
Method in brief: as §1

[9] = system: PPARg:RXRa 30nM:10nM, anti-RXR (NR concentration 30 nM, RXRa partner concentration 10 nM)
Method in brief: as §1

[10] = system: PPARg:RXRa 90nM:30nM, anti-RXR (NR concentration 90 nM, RXRa partner concentration 30 nM)
Method in brief: as §1

[11] = system: PPARg:RXRa DBDmut IVT, anti-RXR (DBD mutation: RXRa K156A/R161A, NR concentration 270 nM, RXRa partner concentration 90 nM)
Method in brief: as §1

[12] = system: PPARg:RXRa IVT, anti-PPARg (NR concentration 270 nM, RXRa partner concentration 90 nM)
Method in brief: as §1

[13] = system: PPARg DBDmut:RXRa IVT, anti-PPARg (DBD mutation: PPARg1 K132A/R137A, NR concentration 270 nM, RXRa partner concentration 90 nM)
Method in brief: as §1

[14] = system: PPARg DBDmut IVT, anti-PPARg (DBD mutation: PPARg1 K132A/R137A, NR concentration 270 nM)
Method in brief: as §1

[15] = system: PPARg homodimer (NR concentration 180 nM)
Method in brief: as §1

[16] = system: PXR:RXRa (NR concentration 270 nM, RXRa partner concentration 90 nM)
Method in brief: as §1

[17] = system: PXR homodimer (NR concentration 270 nM)
Method in brief: as §1

[18] = system: RARa:RXR (NR concentration 270 nM, RXRa partner concentration 90 nM)
Method in brief: as §1

[19] = system: RARa homodimer (NR concentration 270 nM)
Method in brief: as §1

[20] = system: RARb:RXRa (NR concentration 270 nM, RXRa partner concentration 90 nM)
Method in brief: as §1

Sequence	PBM binding z-score [1]	PBM binding z-score [2]	PBM binding z-score [3]	PBM binding z-score [4]	PBM binding z-score [5]	PBM binding z-score [6]	PBM binding z-score [7]	PBM binding z-score [8]	PBM binding z-score [9]	PBM binding z-score [10]	PBM binding z-score [11]	PBM binding z-score [12]	PBM binding z-score [13]	PBM binding z-score [14]	PBM binding z-score [15]	PBM binding z-score [16]	PBM binding z-score [17]	PBM binding z-score [18]	PBM binding z-score [19]	PBM binding z-score [20]
CCTGCTAGGTCAATGGTCAGGTAAAGCAGCTCGC	3.13	2.29	-0.153	1.46	-0.313	3.36	4.48	5.09	2.62	4.62	4.38	4.23	0.154	-0.732	1.38	0.832	-0.154	1.93	-0.238	3.81
AGTCAAAGTACAGGACGAGGTAACGTAAAGCACG	0.0471	-0.247	0.0589	-0.158	-0.441	-0.0272	0.99	0.138	0.254	0.0519	-0.428	0.795	0.576	0.384	0.381	-0.161	0.4	0.278	-0.0608	0.641
TAGCCGAGGTCATTGGGCCAGTATAGTACGCATC	7.32	5.83	2.5	5.28	1.76	6.2	6.77	6.15	3.26	5.02	2.68	4.59	-0.49	0.82	2.28	5.5	2.28	4.87	0.0596	4.78
AGACTGAGGTTATTAAGATCAGGGAATTGCGGTC	1.39	1.31	0.0697	1.16	-0.265	2.03	0.624	0.982	0.0377	0.409	0.46	0.765	0.238	-0.249	0.438	1.08	0.427	1.52	0.126	1.4
ACTTACGGGTCAACGATGTTATAGCACGCGTATA	6.28	4.04	0.405	3.64	0.787	5.53	4.83	5.13	2.07	3.75	3.44	3.78	1.72	1.54	2.59	3.49	0.444	4.41	0.951	4.09
